Assay results published in the supplement of paper PMC10849652.
About 7,900 targets were measured; listed, in parts, are those with a hit and a random draw of the rest. About 0.6% of all pairs of compound and target were hits.

Columns and labels:
Assay in all cases: log2 fold change, soluble protein after heating vs DMSO (PISA); higher = thermal stabilisation; K562 cells, 10 uM, 30 min; active = over 0.2 and 3.5 SD of the protein, either way, in both replicates (recomputed)
[1] = compound: CC1=C(SC2=C1C(=N[C@H](C3=NN=C(N32)C)CC(=O)N)C4=CC=C(C=C4)Cl)C
How it was run: (§1)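 For each measurement, 10 μM compound was applied for 30 min to K562 cells at 2×10^6 cells/mL. Aliquots were heated for 3 min across 48°C-58°C, pooled, and extracted in PBS with 0.5% NP-40 at 4°C; the supernatant after 21,000xg for 90 min was soluble protein. This was quantified by TMTpro 16plex LC-MS/MS with channel sums equalised, and thermal stability was reported relative to control samples from duplicates, on a log2 fold-change scale.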

[2] = compound: CC1=C2C(=CC=C1)N=C(N(C2=O)C3=CC=CC=C3C)CN4C=NC5=C(N=CN=C54)N
How it was run: as §1

[3] = compound: Cc1sc2c(c1C)C(c1ccc(Cl)cc1)=N[C@@H](CC(=O)OC(C)(C)C)c1nnc(C)n1-2
How it was run: as §1

[4] = compound: c1ccc([C@@H]2C[C@H]2NC2CCNCC2)cc1
How it was run: as §1

[5] = compound: C1=CC=C(C=C1)[C@H](COC2=CC3=C(C=C2)NC(=O)N3)NC(=O)C4=CC=CN(C4=O)CC5=CC(=C(C=C5)F)F
How it was run: as §1

Measured: log2 fold change

PEX5 isoform 4 (UniProt P50542)
inactive: [1] -0.147 | [2] 0.043 | [3] 0.059 | [4] 0.006

PSMD8 (UniProt K7ERW6)
inactive: [2] 0.2 | [3] 0.03

PRR14L (UniProt Q5THK1)
Chain of UniProt Q5THK1 (Q5THK1 whole entry, looked up): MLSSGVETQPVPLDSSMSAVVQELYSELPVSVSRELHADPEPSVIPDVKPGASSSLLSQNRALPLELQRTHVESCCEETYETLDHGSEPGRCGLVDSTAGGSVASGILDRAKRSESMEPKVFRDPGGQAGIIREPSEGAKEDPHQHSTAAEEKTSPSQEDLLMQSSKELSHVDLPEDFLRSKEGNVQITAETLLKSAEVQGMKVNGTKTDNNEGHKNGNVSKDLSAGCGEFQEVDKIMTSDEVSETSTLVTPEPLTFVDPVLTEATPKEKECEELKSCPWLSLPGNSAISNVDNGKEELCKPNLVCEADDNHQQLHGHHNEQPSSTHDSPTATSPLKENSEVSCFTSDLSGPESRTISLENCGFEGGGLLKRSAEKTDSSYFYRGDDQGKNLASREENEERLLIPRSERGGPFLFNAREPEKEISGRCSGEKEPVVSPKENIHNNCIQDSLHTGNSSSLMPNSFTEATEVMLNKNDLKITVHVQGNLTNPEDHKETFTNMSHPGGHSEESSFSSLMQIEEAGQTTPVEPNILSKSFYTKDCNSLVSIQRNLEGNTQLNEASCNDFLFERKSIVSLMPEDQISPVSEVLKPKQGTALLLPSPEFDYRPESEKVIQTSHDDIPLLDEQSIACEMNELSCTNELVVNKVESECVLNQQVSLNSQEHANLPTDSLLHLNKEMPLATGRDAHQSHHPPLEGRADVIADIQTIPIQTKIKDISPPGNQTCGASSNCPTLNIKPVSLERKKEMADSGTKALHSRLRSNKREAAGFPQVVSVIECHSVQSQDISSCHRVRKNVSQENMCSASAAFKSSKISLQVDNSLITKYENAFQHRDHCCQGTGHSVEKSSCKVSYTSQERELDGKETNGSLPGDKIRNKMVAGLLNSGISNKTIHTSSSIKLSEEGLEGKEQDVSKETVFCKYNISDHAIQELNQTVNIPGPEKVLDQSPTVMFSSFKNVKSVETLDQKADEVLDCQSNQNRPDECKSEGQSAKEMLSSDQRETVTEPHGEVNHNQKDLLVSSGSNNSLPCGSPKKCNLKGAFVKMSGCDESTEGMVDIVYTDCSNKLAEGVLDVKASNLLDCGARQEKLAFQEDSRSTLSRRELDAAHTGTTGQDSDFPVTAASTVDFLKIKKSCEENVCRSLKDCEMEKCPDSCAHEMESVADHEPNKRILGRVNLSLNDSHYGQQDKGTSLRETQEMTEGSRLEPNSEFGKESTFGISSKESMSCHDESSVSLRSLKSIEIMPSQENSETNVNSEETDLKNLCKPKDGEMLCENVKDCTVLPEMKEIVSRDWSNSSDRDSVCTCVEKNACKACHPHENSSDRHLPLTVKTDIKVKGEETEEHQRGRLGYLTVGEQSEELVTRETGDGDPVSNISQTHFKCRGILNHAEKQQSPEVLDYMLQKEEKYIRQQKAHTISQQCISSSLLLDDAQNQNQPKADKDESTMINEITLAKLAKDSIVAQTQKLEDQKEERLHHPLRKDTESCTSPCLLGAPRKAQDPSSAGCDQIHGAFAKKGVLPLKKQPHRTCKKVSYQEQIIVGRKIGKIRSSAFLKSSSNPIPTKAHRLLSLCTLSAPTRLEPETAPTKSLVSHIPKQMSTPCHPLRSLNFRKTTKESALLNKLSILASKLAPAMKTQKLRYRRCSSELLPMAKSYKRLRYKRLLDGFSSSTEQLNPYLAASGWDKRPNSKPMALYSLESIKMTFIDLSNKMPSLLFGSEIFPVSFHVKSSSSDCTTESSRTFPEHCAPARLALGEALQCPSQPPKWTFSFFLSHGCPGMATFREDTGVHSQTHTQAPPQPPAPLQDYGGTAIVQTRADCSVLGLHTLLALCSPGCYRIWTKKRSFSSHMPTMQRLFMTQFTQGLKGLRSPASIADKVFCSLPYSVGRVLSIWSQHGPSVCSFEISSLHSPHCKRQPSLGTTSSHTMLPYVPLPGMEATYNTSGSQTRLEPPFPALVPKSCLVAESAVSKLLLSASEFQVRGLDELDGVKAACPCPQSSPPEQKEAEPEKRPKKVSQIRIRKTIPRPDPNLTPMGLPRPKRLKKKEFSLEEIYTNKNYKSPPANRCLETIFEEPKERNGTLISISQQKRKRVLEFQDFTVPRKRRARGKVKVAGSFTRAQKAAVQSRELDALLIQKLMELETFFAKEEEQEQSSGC
inactive: [1] -0.052 | [2] 0.312 | [3] 0.042 | [4] 0.103

PCF11 (UniProt O94913)
Chain of UniProt O94913 (O94913 whole entry, looked up): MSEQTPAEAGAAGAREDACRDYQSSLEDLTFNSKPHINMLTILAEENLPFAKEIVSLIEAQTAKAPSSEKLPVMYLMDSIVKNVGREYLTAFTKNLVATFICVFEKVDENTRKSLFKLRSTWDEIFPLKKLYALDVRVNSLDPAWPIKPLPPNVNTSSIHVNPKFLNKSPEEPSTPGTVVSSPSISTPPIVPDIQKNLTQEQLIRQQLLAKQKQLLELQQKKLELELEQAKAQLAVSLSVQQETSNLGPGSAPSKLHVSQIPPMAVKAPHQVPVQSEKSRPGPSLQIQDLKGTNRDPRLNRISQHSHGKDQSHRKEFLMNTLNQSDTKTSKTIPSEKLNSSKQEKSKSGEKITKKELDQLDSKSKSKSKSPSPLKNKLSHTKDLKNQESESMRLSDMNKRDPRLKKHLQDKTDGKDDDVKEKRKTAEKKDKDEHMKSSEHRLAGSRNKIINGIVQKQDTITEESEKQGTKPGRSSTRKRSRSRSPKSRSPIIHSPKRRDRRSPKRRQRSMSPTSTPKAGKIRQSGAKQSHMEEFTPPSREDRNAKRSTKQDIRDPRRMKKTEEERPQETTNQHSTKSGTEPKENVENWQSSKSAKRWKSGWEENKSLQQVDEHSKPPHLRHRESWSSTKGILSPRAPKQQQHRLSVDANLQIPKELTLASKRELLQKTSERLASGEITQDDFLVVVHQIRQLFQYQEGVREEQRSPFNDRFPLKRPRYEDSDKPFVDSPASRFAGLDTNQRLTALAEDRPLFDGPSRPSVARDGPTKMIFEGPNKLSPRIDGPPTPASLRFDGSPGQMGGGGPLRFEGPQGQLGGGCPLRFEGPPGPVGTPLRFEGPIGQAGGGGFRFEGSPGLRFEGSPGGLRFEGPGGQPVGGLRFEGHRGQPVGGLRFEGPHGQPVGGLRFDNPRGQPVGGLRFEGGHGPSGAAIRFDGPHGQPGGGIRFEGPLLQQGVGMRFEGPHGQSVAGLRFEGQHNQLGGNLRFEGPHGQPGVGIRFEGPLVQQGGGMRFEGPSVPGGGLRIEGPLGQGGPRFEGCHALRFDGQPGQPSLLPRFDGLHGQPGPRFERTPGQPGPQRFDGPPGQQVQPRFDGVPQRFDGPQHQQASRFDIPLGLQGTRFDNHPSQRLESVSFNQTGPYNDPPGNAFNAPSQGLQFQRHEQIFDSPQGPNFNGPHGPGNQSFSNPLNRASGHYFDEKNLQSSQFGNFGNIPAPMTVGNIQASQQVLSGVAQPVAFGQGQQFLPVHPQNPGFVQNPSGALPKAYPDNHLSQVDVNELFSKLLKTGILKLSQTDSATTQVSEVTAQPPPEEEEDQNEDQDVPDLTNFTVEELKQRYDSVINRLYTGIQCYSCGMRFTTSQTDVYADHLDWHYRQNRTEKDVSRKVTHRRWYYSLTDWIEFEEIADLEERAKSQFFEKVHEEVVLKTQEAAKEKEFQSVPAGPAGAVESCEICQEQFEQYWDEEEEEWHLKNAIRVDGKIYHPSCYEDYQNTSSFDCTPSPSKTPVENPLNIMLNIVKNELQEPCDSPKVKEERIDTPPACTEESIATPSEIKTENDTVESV
inactive: [5] -0.319 | [1] -0.02 | [2] 0.068 | [4] 0.006

PLCG1 isoform 2 (UniProt P19174)
Chain of UniProt P19174 (P19174 whole entry, looked up): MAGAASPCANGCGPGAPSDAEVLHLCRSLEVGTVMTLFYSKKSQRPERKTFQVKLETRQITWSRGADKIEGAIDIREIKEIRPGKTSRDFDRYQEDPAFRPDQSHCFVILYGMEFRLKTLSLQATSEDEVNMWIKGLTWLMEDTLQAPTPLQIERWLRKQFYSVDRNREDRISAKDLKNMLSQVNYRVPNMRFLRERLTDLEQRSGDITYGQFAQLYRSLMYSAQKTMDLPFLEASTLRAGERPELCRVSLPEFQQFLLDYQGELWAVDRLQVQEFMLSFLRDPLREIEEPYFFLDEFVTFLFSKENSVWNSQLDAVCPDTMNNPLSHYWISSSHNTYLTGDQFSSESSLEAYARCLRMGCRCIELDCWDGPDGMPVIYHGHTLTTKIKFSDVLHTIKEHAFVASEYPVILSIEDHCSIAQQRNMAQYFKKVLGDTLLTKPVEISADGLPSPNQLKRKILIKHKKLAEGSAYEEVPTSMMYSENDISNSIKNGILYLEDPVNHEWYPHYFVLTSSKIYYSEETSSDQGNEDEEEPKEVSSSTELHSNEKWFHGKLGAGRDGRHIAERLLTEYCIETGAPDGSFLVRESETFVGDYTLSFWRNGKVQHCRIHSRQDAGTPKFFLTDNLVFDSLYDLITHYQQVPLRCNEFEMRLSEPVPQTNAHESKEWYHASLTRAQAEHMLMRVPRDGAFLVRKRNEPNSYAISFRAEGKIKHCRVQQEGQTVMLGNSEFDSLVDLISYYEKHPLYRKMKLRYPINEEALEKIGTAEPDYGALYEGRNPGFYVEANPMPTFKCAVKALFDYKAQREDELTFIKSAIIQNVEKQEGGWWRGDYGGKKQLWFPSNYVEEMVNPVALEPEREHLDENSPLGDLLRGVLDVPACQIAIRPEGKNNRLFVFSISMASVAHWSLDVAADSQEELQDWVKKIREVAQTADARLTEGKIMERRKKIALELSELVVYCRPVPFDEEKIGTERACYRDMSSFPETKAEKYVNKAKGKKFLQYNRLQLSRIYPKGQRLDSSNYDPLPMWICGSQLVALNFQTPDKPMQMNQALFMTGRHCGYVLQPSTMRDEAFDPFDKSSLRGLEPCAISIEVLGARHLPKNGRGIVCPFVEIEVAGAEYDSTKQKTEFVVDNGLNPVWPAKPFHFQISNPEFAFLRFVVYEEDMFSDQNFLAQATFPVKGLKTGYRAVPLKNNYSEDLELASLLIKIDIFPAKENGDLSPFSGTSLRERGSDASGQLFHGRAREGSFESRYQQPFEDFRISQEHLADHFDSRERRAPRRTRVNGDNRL
inactive: [5] -0.059 | [1] 0.038 | [2] 0.033 | [3] 0.063 | [4] -0.028
